Sampled rows, rich in hits. Any-hit rate of the full collection: about 7.4%.
FLuc counter = inhibits or activates purified firefly luciferase, miR-21 counter-screen; purified FLuc, Km substrates, luminescence inhibition; Potency, µM (doses to about 57.5 µM), actives largely listed as inhibitors; hit rate 6.9% among 360,000; further: nearly all actives have a fitted effect of over 55% in size
Target sequence (P08659 whole entry, looked up): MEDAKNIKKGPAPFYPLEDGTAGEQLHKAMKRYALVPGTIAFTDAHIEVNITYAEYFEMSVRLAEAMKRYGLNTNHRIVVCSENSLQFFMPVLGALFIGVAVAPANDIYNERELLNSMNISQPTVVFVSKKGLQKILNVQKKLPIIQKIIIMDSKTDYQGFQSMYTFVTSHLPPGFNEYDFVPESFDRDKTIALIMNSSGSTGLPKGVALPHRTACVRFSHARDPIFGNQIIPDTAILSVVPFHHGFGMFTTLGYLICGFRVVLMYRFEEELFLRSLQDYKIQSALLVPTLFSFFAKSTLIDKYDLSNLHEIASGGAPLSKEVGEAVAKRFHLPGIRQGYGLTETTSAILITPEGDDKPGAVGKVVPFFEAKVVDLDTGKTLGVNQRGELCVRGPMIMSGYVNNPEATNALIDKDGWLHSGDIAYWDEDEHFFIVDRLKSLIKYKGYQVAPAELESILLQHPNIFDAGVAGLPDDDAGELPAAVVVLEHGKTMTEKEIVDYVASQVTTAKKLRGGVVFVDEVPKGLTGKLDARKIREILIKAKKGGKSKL
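Purified P. pyralis luciferase (10nM final) with 10uM D-luciferin and 10uM ATP (Km levels) in 50mM Tris acetate pH 7.5, 10mM Mg acetate, 0.01% Tween-20, 0.05% BSA; qHTS 6-point titration, ~60 µM downward; luminescence read.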
NPC1 prom act = activates the NPC1 promoter; hit rate 2.4% among 320,000; Potency, µM (highest dose often 9.22 µM), hits mostly activators; Huh7 NPC1 promoter luciferase reporter, 24 h; AID 485313; further: nearly all actives have a fitted effect of over 60% in size
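Stable NPC1-promoter luciferase Huh7 line; cpd (DMSO) 24 h, 37 °C, 5% CO2; Amplite luciferase reagent 10 min RT; luminescence readout. qHTS format.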
Rab9 prom act = Rab9 promoter activation; Huh7 Rab9 promoter-luciferase reporter, luminescence, 24 h; Potency, µM (doses to about 9.22 µM), most hits filed as activators; hit rate 2.8% among 320,000; further: nearly all actives have a fitted effect of over 60% in size
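Luminescence from Amplite-detected luciferase (10 minutes, ambient) reports Rab9 promoter activation. Before that, stable Rab9-luciferase Huh7 cells (1500/well, reduced-serum OP-MEM I plus 10% FBS) were exposed to compound for 24 hours at 37C.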
ELG1 genotoxic = inducers of genotoxicity in HEK293T ELG1-luciferase cells; hit rate 1.3% among 330,000; AID 504466; HEK293T ELG1-luciferase reporter, luminescence, 16 h; Potency, µM (series often up to 46 µM), usual class: activators; further: nearly all actives have a fitted effect of over 60% in size
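HEK293T cells expressing luciferase-tagged ELG1 were treated with compound or DMSO for 16 hr at 37°C. Luciferase activity was then read after 30 min with ONE-Glo at room temperature; rising signal flags genetic stress.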
SMN2 splice up = increases expression of the SMN2 splice variant. hit rate 2.8% among 210,000. AID 1458. HEK293 SMN2-luciferase splicing reporter, luminescence, 30-36 h. Potency, µM (highest dose often 46.1 µM), actives largely listed as activators; further: nearly all actives have a fitted effect of over 55% in size
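HEK293 cells carry an SMN2 […]–luciferase reporter in which exon 7 inclusion puts luciferase in frame. Cells were plated 10-12 h before compound addition, then incubated 30-36 h at 37C. ONE-Glo luminescence was read; sodium butyrate at 4.5 mM final served as control.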
Hits are given with their value; n = inactive; u = inconclusive; x = not tested or not shown; [ ] = another dose, or the depositor's remark. The call rests on the fitted dose curve; in most records, active means well fitted curve in the direction sought with a large enough effect; inconclusive means small, poorly fitted or top-dose-only effect, or another doubt; inactive means no such curve, though single readings can be large; an effect the other way counts as inactive or inconclusive.

SMILES	FLuc counter	NPC1 prom act	Rab9 prom act	ELG1 genotoxic	SMN2 splice up
Cn1nc(C(F)(F)F)c(-c2ccc(Br)cc2)c1NC(=O)c1ccco1	n	n	n	n	x
O=C(/C(=N/N=C/c1ccc(O)c(O)c1O)c1ccccc1)c1ccccc1	n	n	n	n	3.2µM
c1ccc2scnc2c1	x	x	x	x	n
CN(C)c1ccc(/C=N/N2CCN(c3ccccn3)CC2)cc1	4.8µM	u	u	u	x
O=C(/C=C/c1ccc(Cl)cc1)c1cccnc1	21µM	n	n	n	n
CCn1c(C)cc(C(=O)COC(=O)c2ccccc2[N+](=O)[O-])c1C	x	x	x	n	x
CN(C)c1ccc(/C=N/NC(=O)c2cc(-c3ccc4c(c3)OCO4)n[nH]2)cc1	12µM	u	n	n	x
COC(=O)/C=c1/sc2n(c1=O)CCN=2	n	n	n	n	n
Cc1ccc(NC(=O)Cc2c(C(=O)O)n(C)c3ccccc23)cc1F	u	n	n	n	x
COCCCNC(=O)c1ccc(Cn2c(SCc3ccc(F)cc3)nc3cccnc32)cc1	3.4µM	x	x	x	x
CSC(C(=O)c1cc2ccccc2o1)c1ccccc1 (stereo unspecified)	u	u	3.2µM	n	x
COc1cccc(/C=N\NC(=O)c2ccc(Cn3cc(Br)c([N+](=O)[O-])n3)o2)c1O	11µM	n	n	n	x
CCOC(=O)c1cccc(-c2c(-c3ccccc3)ncc3cc(OC)c(OC)cc23)c1	u	u	n	n	x
Cc1cc(C(=O)NC2CCCCC2)c(C)n1-c1ccc(F)cc1	6µM	2.8µM	2.5µM	5.8µM	u
CC1C/C(=C/c2ccccn2)C(=O)/C(=C/c2ccccn2)C1 (stereo unspecified)	n	n	n	n	n
COc1cccc(CNC(=O)c2ccc(CS(=O)c3ccccc3)o2)c1 (stereo unspecified)	n	n	n	n[9.26 µM]	x
CC(/C=N/NC(=O)c1nnn(-c2nonc2N)c1C(C)C)=C\c1ccco1	5.4µM	n	n	n[9.26 µM]	x
O=C(Nc1ccc(Cl)cc1)C1=Cc2ccccc2OC1	1.9µM	3.2µM	0.56µM	1.5µM	22µM
COc1ccc(CCC(=O)Nc2sccc2C#N)cc1	16.9µM	3.98µM	2µM	6.51µM	15.8µM
O=C(COC(=O)c1ccc(F)cc1Cl)NC1CCS(=O)(=O)C1 (stereo unspecified)	x	n	n	n	x
O=C(Cc1ccc(-c2ccccc2)cc1)NCCS(=O)(=O)N1CCN(c2ccc(F)cc2)CC1	n	x	x	x	x
N/C(=N\OC(=O)COc1ccc(Cl)cc1Cl)c1cccnc1	6.01µM	n	n	u	u
Cc1ccc2c(=O)c(C(=O)c3ccccc3)cn(CC(=O)Nc3ccc4c(c3)OCCO4)c2n1	n	x	x	x	x
CCOc1ccc(C(=O)NCC(=O)N2CCCCCCC2)cc1	n	n	n	n	x
Cc1ccccc1Nc1cc(C)c2c(O)cccc2n1	19µM	n	n	n	n
SMILES	FLuc counter	NPC1 prom act	Rab9 prom act	ELG1 genotoxic	SMN2 splice up
CCc1ccc(-c2cn3nc(CC)sc3n2)cc1	0.6µM	x	x	x	n
COc1ccc(CCN2C(=S)N(C)C(=O)C2CC(=O)Nc2ccc(F)cc2)cc1 (stereo unspecified)	n	n	n	n	x
O=C(Nc1ccc(F)cc1)C1CCCO1 (stereo unspecified)	n	n	n	n	n
Cc1ccc(SCc2ccc(C(=O)Nc3nccs3)o2)cc1	15µM	u	u	n	x
COc1cc2c(C#N)c(N3CCCCC3)nc(N)c2c(N)n1	4.8µM	n	n	u	n
C=CCn1c(COc2ccccc2)nc2ccccc21	26.9µM	n	n	n	x
CC(=O)NN1C(=O)/C(=C\c2ccc(C)cc2)SC1=S	u	n	n	n	n
CCOc1ccc(N=CNc2ccc(OCC)cc2)cc1	u	n	n	n	x
Cc1ccccc1C(=O)Nc1cccc(N)c1	u	n	n	n	u
Cc1cc(N2C(=O)C3CCC(c4ccccc4)CC3C2=O)no1 (stereo unspecified)	n	n	n	n	n
Cc1ccc(CNC(=O)Nc2cccs2)cc1	12µM	u	u	n	15.8µM
Cc1ccc2nc(NC(=O)CCCC(=O)O)sc2c1	5.36µM	n	n	n	n
CCC(C)N1CCC(Oc2ccc(C(=O)NCc3ccccn3)cc2)CC1 (stereo unspecified)	n	n	n	n	x
CCc1nnc(NC(=O)c2nc(Cl)ccc2Cl)s1	n	n	n	n	x
COc1ccccc1NC(=O)c1ccc2c(O)c(S(=O)(=O)c3ccccc3)c(=O)[nH]c2c1	n	n	n	n	x
O=C(CSc1nc2ccccc2[nH]1)NCc1ccccc1	n	n	n	n	x
COc1ccc(-c2cc3ccccc3oc2=O)cc1NC(=O)c1ccc([N+](=O)[O-])o1	n	n	3.5µM	n	n
CCCOc1ccc(C2Nc3cccc4cccc(c34)N2)cc1	11µM	n	n	n	x
Cc1cc(C(=O)Nc2ccc(Cl)cc2)n(-c2ccccc2)n1	n	n	n	n	x
O=c1c2ccccc2oc2cc(NCCCn3ccnc3)ccc12	2.4µM	1.1µM	0.71µM	u	x
Cc1ccc(C(=O)O)cc1NC(=S)NC(=O)c1ccc(COc2ccccc2)cc1	12µM	n	n	n	x
CCn1c(-c2cc(-c3ccc(C)c(C)c3)nc3ccccc23)n[nH]c1=S	3.01µM	n	n	n	x
COc1ccc(-c2cc(C(=O)N3CCOCC3)c3cc(C)ccc3n2)cc1	17µM	n	n	n	n
Nc1ccc(N=Nc2ccccc2)c(N)n1	17µM	n	n	u	u
COc1cccc(Cn2cc(C)cc(NC(=O)NCc3ccccc3)c2=O)c1	2.1µM	n	n	n	x
SMILES	FLuc counter	NPC1 prom act	Rab9 prom act	ELG1 genotoxic	SMN2 splice up
O=C(NCCc1ccccc1)Nc1cccc(Cl)c1	17µM	u	u	n	n
O=C(O)c1nn(Cc2csc(-c3ccccc3)n2)c(=O)c2ccccc12	n	n	n	n	x
Cc1cc(C)c(C(=O)CSc2nc3ccccc3c(=O)[nH]2)cc1C	n	n	n	n	n
CCC(C(=O)N/N=C(\C)c1cccnc1)c1ccccc1 (stereo unspecified)	n	n	n	n	x
c1ccc(-c2cn3c4c(sc3n2)CCCC4)cc1	0.15µM	0.45µM	0.5µM	0.082µM	u
O=C(CCc1ccc(S(=O)(=O)N2CCOCC2)cc1)Nc1ccc(F)c(F)c1F	x	x	x	n	x
CC1CC1C(=O)OCC(=O)NCc1ccccc1Cl (stereo unspecified)	n	n	n	n	n
CCN1C(=O)c2ccccc2Sc2ccc(NC(=O)COc3ccc(Cl)cc3)cc21	n	x	x	x	x
Cc1cc(C(=O)CSc2nc3ccccc3[nH]2)c(C)n1C	3.38µM	0.398µM	0.447µM	u	3.16µM
Cn1c(C(=O)NCc2ccc(F)cc2)cc2c(=O)n(C)c3ccccc3c21	n	x	x	x	n
COc1ccccc1Oc1ccc2c(c1)C(=O)N(c1ccccc1)C2=O	9.53µM	n	n	n	n
Cn1c(C(=O)NCCN2CCOCC2)cc2sccc21	n	n	n	n	n
Cc1ccc(CNC(=O)Nc2ccc(Cl)cc2)cc1	n	u	3.98µM	u	x
O=C(/C=C/c1ccc(Cl)cc1)N(Cc1cccs1)C1CCS(=O)(=O)C1 (stereo unspecified)	n	n	n	n	x

Screening results: PubChem, National Center for Advancing Translational Sciences (NCATS)
